Hits are enriched below; roughly 1.8% of the tested compounds scored in any of these assays.
AF4-AF9 inh = blocks AF4 peptide binding to human AF9. 0.47% of 350,000 active. AID 651704. inhibition, % at 10 µM. AlphaScreen, biotin-AF4 peptide binding to FLAG-AF9. P42568;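 active = every replicate reaching a set inhibition limit, whatever the replicate mean, cut at about 25% in these data; inconclusive = mean inhibition reaches that limit but some replicates miss it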;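 also: 0% = plate neutral control median and 100% = total signal loss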
Target sequence (P42568 whole entry, looked up): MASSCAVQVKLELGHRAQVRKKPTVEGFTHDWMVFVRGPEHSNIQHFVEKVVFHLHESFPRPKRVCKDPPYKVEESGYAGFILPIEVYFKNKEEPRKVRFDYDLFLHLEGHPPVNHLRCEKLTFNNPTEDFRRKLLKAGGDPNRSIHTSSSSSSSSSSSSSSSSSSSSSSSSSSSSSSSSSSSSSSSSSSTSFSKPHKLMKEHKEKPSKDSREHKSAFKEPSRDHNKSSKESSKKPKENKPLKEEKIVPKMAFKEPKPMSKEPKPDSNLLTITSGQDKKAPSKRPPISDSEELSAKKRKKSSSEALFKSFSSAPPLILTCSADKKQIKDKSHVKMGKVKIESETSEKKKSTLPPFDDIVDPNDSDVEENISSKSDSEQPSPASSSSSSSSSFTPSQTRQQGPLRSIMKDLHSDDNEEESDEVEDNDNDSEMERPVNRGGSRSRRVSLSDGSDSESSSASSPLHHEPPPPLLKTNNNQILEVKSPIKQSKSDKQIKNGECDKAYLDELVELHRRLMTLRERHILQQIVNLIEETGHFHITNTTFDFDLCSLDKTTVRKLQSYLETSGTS
PDI inh = blocks human protein disulfide isomerase activity; PDI insulin aggregation turbidity, A650, 90 min; P07237; inhibition, % at 10 µM; AID 588391; 0.052% of 350,000 active;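 active = mean inhibition across replicates of 30% or more, whatever share of single replicates reach that level; inconclusive = mean inhibition below 30% while every single replicate reaches 30%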
DENV2 CPE = protects cells from dengue virus 2 cytopathic effect; DENV2-infected cells, cytopathic effect rescue, plate reader; CPE inhibition, % at 9.99 µM; 1.7% of 350,000 active; AID 651640; in the data active = CPE inhibition above about 20%, passing the limit was not always enough; inconclusive = no clear call, values can overlap the other calls; tested in BHK-21 cells;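 also: 0% = median of neutral control wells and 100% = median of positive control wells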
ERAP1 inh = ERAP1 (human) enzyme inhibition; Q9NZ08; 0.15% of 340,000 active; inhibition, % at 10.7 µM; recombinant ERAP1, Leu-AMC fluorescence, 60 min; AID 652197;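 active = mean replicate inhibition of at least 30%, or all replicates individually reaching that 30% level; inactive = mean below 30% and not every replicate reaching it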;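 also: 0% = neutral control wells and 100% = L-leucinethiol positive control wells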
ERp5 block = ERp5 (human) disulfide isomerase inhibition; Q15084; ERp5 insulin aggregation, absorbance 650 nm, 90 min; inhibition, % at 9.99 µM; 0.05% of 350,000 active; AID 651711;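 active = mean replicate inhibition above about 25%, with every replicate also reaching it, limit read from the data, passing the limit was not always enough; inconclusive = only one of those two criteria met; inactive = neither criterion met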
Starred values were filed as active, the others as inactive; ? = inconclusive; nt = no result shown.

SMILES | AF4-AF9 inh | PDI inh | DENV2 CPE | ERAP1 inh | ERp5 block
O=C(O)C[C@@H]1CC[C@H](NC(=O)CCN2CCCCC2)[C@@H](CO)O1 | -1 | nt | -9 | 0 | 10
Cn1cc(-c2cnc3c(NC=O)cc(-c4cccc(C(F)(F)F)c4)cn23)cn1 | 8 | 3 | 27* | 0 | 0
CC(C)NC(=O)N1C[C@@H]2[C@H](c3ccccc31)[C@H](CO)N2C(=O)c1cccnc1 | 1 | nt | -5 | 1 | -3
Cc1ccccc1-c1ccc([C@@H]2[C@H](CO)N3C(=O)CN(C(=O)NC4CCCC4)C[C@@H]23)cc1 | -1 | nt | 4 | 4 | -4
O=C(N/N=C/c1ccc([N+](=O)[O-])cc1)c1cccnc1 | 0 | 5 | -4 | -6 | 2
COc1ccc(CN(CCC(c2ccccc2)C2CCOC(C)(C)C2)C(C)=O)cc1 (configuration not stated) | 9 | 8 | 102* | 2 | 0
COCC(=O)N1C[C@@H]2[C@H](c3ccccc31)[C@@H](CO)N2C(=O)c1ccccc1F | -3 | nt | 41* | 4 | 0
CO[C@H]1CN(C)C(=O)c2cc(NC(=O)C3CCOCC3)ccc2OC[C@H](C)N(C)C[C@H]1C | 0 | nt | -1 | -1 | -2
CO[C@H]1CN(C)C(=O)c2cc(NC(=O)Nc3c(C)noc3C)ccc2OC[C@H](C)N(CC2CC2)C[C@H]1C | -1 | nt | -2 | -1 | 2
COc1ccc(S(=O)(=O)Nc2ccc3c(c2)C(=O)N([C@H](C)CO)C[C@H](C)[C@H](CN(C)Cc2ccncc2)OCCCC[C@@H](C)O3)cc1 | -2 | nt | 22* | 0 | 1
CCOC(=O)[C@@H]1[C@H]2COc3cc(OC)ccc3[C@H]2N2C(=O)N(c3cccc(F)c3)C(=O)[C@]12C | nt | -2 | 104* | 0 | -1
COc1ccc(C2c3ccc(O)cc3Oc3ncn4nc(-c5cccnc5)nc4c32)cc1OC (configuration not stated) | 8 | 41* | 1 | nt | 11
O=[N+]([O-])c1c(NCCO)cc(N2CCC3(CC2)OCCO3)c2nonc12 | nt | -12 | nt | nt | nt
CCn1c(C)[n+](CC)c2ccc(S(=O)(=O)NC)cc21 | 0 | -2 | 4 | 59* | 2
CC(C)N(C(=O)[C@H]1C[C@H](CC(=O)NCCCN(C)C)C(=O)N2CCc3c([nH]c4cc(-c5ccco5)ccc34)[C@]12C)C(C)C | 29* | 9 | 5 | 3 | -1
CNC(=O)c1[nH]cnc1C(=O)Nc1ccc(Cl)cc1 | -8 | -4 | 41* | 2 | -4
Cc1cccc(C)c1-n1nnnc1C1(C)CCC(=O)N1Cc1cccs1 (configuration not stated) | -1 | nt | 57* | nt | -2
CCOc1cc(C2C3=C(CC(C)(C)CC3=O)N(CCCOC)C3=C2C(=O)CC(C)(C)C3)ccc1OC | 29* | -3 | 2 | -3 | 1
COc1ccc(-n2sc3ccccc3c2=O)cc1 | -14 | 7 | -4 | 75* | 5
Cc1ccc(S(=O)(=O)Nc2ccc3c(c2)C(=O)N([C@@H](C)CO)C[C@H](C)[C@H](CN(C)S(C)(=O)=O)OCCCC[C@@H](C)O3)cc1 | -1 | nt | 2 | 4 | -4
C/C=C/c1ccc([C@H]2[C@@H](CO)N(CC3CC3)[C@@H]2CNC(=O)NC(C)C)cc1 | nt | nt | 24* | nt | 2
Cc1noc(C)c1NC(=O)N[C@H]1C=C[C@H](CC(=O)NCCCN(C)C)O[C@H]1CO | 0 | nt | 3 | 1 | 3
CC1(C(=O)NS(=O)(=O)c2ccccc2C(F)(F)F)CCN1C(=O)CCc1ccccc1 (configuration not stated) | -1 | 0 | 49* | 0 | 3
CCN1C[C@@H](C)[C@H](OC)CN(C)C(=O)c2cc(NC(=O)c3ccno3)ccc2OC[C@H]1C | 1 | nt | 20* | 2 | 6
C=CCn1c(C)csc1=Nc1ccccc1C | 27* | 0 | 5 | 0 | -3
SMILES | AF4-AF9 inh | PDI inh | DENV2 CPE | ERAP1 inh | ERp5 block
Cc1ccccc1-c1ccc(C2[C@H]3CNC[C@@H]2N3Cc2cccnc2)cc1 (some centres not stated) | nt | nt | 19 | nt | nt
CCCNC(=O)N1CC2(CN(CC3CC3)C2)c2c(n(C)c3cc(OC)ccc23)[C@@H]1CO | 12 | nt | -1 | -3 | 3
COCC(=O)N1C[C@H]2[C@@H](c3ccccc31)[C@H](CO)N2C(=O)c1ccccc1F | -1 | nt | -7 | 2 | 7
CN1C(=O)c2cc(NC(=O)C3CCC3)ccc2OC[C@H]2O[C@H](CC(=O)NCCc3ccncc3)CC[C@@H]21 | -1 | nt | 5 | 0 | 1
CN(C)CCCNC(=O)c1ccccn1 | nt | -9 | nt | nt | nt
CCCNC(=O)N1[C@@H](CO)[C@@H](c2ccccc2)[C@@H]1CNC(C)=O | -2 | nt | -6 | 2 | 13
CN(C)C(=O)c1cc2c(c(-c3cccc(-c4ccc(F)cc4)c3)n1)[C@H](CCO)N([S@@](=O)C(C)(C)C)C2 | 0 | nt | -5 | -1 | 5
CN(C)CC(=O)N[C@H]1CC[C@H](CCNC(=O)C2CCCC2)O[C@H]1CO | 1 | nt | 27* | -3 | -7
C#CCOCCOCCOCCNc1nc(N2CCN(C(=O)[C@H](CCCN=C(N)N)n3cc(C(N)[C@@H](C)CC)nn3)CC2)nc(N2CCN(C(=O)[C@H](CCC(=O)O)n3cc([C@@H](N)CC(N)=O)nn3)CC2)n1 (some centres not stated) | 2 | 6 | 10 | -8 | -4
C[C@@H]1CCCCO[C@H](CN(C)C(=O)C2CCCCC2)[C@H](C)CN([C@@H](C)CO)C(=O)c2cc(NC(=O)Nc3ccccc3)ccc2O1 | 3 | nt | -7 | 0 | 5
Cc1ccc(S(=O)(=O)N(C)C[C@H]2Oc3ccc(NS(=O)(=O)c4cccs4)cc3CC(=O)N([C@@H](C)CO)C[C@@H]2C)cc1 | 2 | nt | 1 | -1 | -1
O=c1cc(-c2ccccc2Cl)oc2ccc([N+](=O)[O-])c(O)c12 | -1 | 6 | -4 | -8 | 8
Cc1cccc(-c2ccc([C@H]3[C@@H](CO)N4CCCCN(C(=O)c5ccncc5)C[C@@H]34)cc2)c1 | nt | nt | 51* | nt | -1
Cc1cccc(S(=O)(=O)N2CC[C@@H]3[C@@H](CO)N(C)c4ccc(-c5ccccc5F)cc4[C@@H]32)c1 | -3 | nt | 35* | 0 | -8
CCn1c(C)[n+](CC)c2ccc(S(=O)(=O)N(C)C)cc21 | 2 | 4 | -5 | 39* | -8
C[C@H](CO)N1C[C@H](C)[C@@H](CN(C)Cc2ccc3c(c2)OCCN3C)OCc2ccccc2-c2c(n(C)c3ccccc23)C1=O | 31* | nt | 37* | -3 | -2
COc1ccc(CN(C)C[C@H]2Oc3c(NS(=O)(=O)c4ccccc4)cccc3C(=O)N([C@@H](C)CO)C[C@@H]2C)cc1 | 0 | nt | 14 | 0 | -3
CC(=O)Nc1ccc(NC(=O)CSc2ncc(C(=O)Nc3ccc(F)cc3)c(=O)n2C)cc1 | -1 | 2 | 30* | 0 | 7
